Among the data in PubChem BioAssay (NCI) are growth values, retold here.

This is part of a sample that, as a whole, favours compounds with a hit. Of some 83,000 tested, about 20% had one in any assay.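 Note: values are percent growth. 100 is the growth of untreated cells, values between 100 and 0 indicate rising inhibition; between -100 and 0 indicates cell death.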 The source made the active and inactive calls. Rule for the calls: active = growth percent below 10; inactive = the rest.

The experiment concerns T-47D breast. Put plainly: NCI-60 one-dose screen, 48 h (100 = growth as untreated, 0 = no growth, -100 = all killed). Particulars: 10 µM unless noted.
For the molecule `O=C(Cn1c(-c2ccc([N+](=O)[O-])cc2)nc2ccccc21)NNC(=O)c1cccnc1`, the growth was 71.2% (inactive).
The value for `O=C(Cn1cc(CN2C(=O)c3ccccc3S2(=O)=O)nn1)Nc1nc2ccccc2s1` was 88.1% (inactive); that for `CCN1CC(=O)N(/N=C2\C(=O)Nc3ccccc32)C1=S` was 73.6% (inactive); that for `O=C1NCCC12CCN(c1c(Cl)cncc1-c1ccc(O)cc1)CC2` was 93.7% (inactive).
Consider `COP(=O)(OC)C(C)(C)CC(=O)CC(C#N)(C#N)C(C#N)C#N`, for which the growth was 106% (inactive).
The value for `COc1ccc(-c2nc3c(c(-c4ccccc4)nn3-c3ccccc3)c(-c3ccc(N4CCN(C)CC4)cc3)c2C#N)cc1` was 96.2% (inactive).
In the case of `C#Cc1cccc(Nc2ncnc3ccc(-c4cncc(NS(C)(=O)=O)c4)cc23)c1` it was -5.8% (active); in that of `Cc1ccc(Sc2nnc(/N=C3\C(=O)Nc4ccccc43)s2)cc1`, 107% (inactive); in that of `CN(C)c1ccc(/C=C/C(=O)c2ccc(-n3cc(CN4CCN(c5cc6c(cc5F)c(=O)c(C(=O)O)cn6C5CC5)CC4)nn3)cc2)cc1`, 76.8% (inactive).
The value for `CCOC(=O)CSc1ncnc2c1c(-c1ccccc1)c(-c1ccccc1)n2-c1ccc(C)cc1` was 9.51% (active); that for `O=C(CCCCCCN1CC(=O)N2[C@H](c3cc(Br)cs3)c3[nH]c4ccccc4c3C[C@H]2C1=O)NO` was 17.3% (inactive); that for `Cn1c(O)c(C=NCCN=Cc2c(O)n(C)c(=O)n(C)c2=O)c(=O)n(C)c1=O` was 96.1% (inactive).
Consider `C/C(Nc1ccc(Cl)c(Cl)c1)=C1\CCOC1=O`, for which the growth is 86.6% (inactive).
In the case of `C=C1C(=O)O[C@H]2[C@H]1CC/C(COC(=O)CCSCCC(=O)OC/C1=C/CC[C@@]3(C)O[C@H]3[C@H]3OC(=O)C(=C)[C@@H]3CC1)=C\CC[C@@]1(C)O[C@@H]21` it was 19.1% (inactive).
In the case of `Cc1ccc(/C=N/Nc2nc(Nc3ccccc3)nc(-n3nc(C)cc3C)n2)cc1` it was 7.35% (active); in that of `O=C(CCc1nnc(Cn2cnc3nc[nH]c3c2=O)o1)c1nc2ncccc2[nH]1`, 94.5% (inactive).
In the case of `O=C1NC(=O)c2c1c1c3ccccc3ccc1c1[nH]c3ccc(Br)cc3c21` it was 4.7% (active); in that of `Nc1nc(=S)c2ncn(C3OC(COP(=O)(O)O)C(O)C3O)c2[nH]1` (stereo not given), 30.4% (inactive).
Take `CC12CCC3c4ccccc4CCC3(CO1)C2` (stereo not given): the growth is 101% (inactive).
In the case of `O=Cc1ccc([N+](=O)[O-])s1` it was 82.8% (inactive).
Consider `CC(C)c1ccc(COCc2cc(CN3CCCC3)c(O)c3ncccc23)cc1`, for which the growth was -7.55% (active).
In the case of `COCCNC(=O)c1ccc(-c2nc3ccc4[nH]ncc4c3c3c2CCCC3)cc1` it was 44.5% (inactive); in that of `C/C(=N/O)c1ccc(F)cc1`, 91.4% (inactive).
The value for `COc1ccc2nc(NC(=O)CSc3nnc4n3S(=O)(=O)c3ccccc3N4C)sc2c1` was 99.2% (inactive).
In the case of `CN(Cc1ccc(C(F)(F)F)cc1)CC(O)C(=O)Nc1ccc(Cl)cc1` (stereo not given) it was 18.4% (inactive); in that of `Cc1ccc2c3c(c(=O)[nH]c2c1)C1(C(C#N)=C(N)O3)c2cc(Br)ccc2-c2ccc(Br)cc21`, -29.6% (active).
Consider `CC1(C)CC[C@]2(c3nnc(-c4ccncc4)o3)CC[C@H]3C(=CC[C@H]4[C@@]3(C)CC[C@H]3C(C)(C)C(=O)CC[C@]43C)[C@@H]2C1`, for which the growth is 67.4% (inactive).
In the case of `C=C(C)[C@@H]1CC[C@]2(C(=O)N3CCN(C)CC3)CC[C@]3(C)[C@H](CC[C@@H]4[C@@]5(C)CC(=C/c6ccncc6)/C(=N/O)C(C)(C)[C@@H]5CC[C@]43C)[C@@H]12`, the growth was 71.9% (inactive).
In the case of `Oc1ccc(CCn2c(O)c(/C=C3\CN=c4ccccc4=N3)sc2=S)cc1` it was 39.8% (inactive); in that of `CCNC(=O)c1[nH]cc(-c2ccccc2)c1-c1cc(OC)c2c(c1OC)OCO2`, 87% (inactive).
The value for `C[C@]12C=CC(=O)C=C1CCC1C2[C@@H](O)C[C@@]2(C)C1CC[C@]2(O)C(=O)COC(=O)CCC(=O)O` (stereo not given in full) was 111% (inactive); that for `C=CCc1c(O)c(C(=O)/C=C/c2ccc(Cl)cc2)c(OC)c2ccoc12` was 39.9% (inactive); that for `COc1cc(-n2cc(-c3cc(O)c(C/C=C(\C)CCC=C(C)C)c(O)c3)nn2)cc2c1O[C@]1(C)CC[C@@H](O)C(C)(C)[C@H]1C2` was 5.7% (active).
Turning to `O=C(CSc1nc2ccc([N+](=O)[O-])cc2[nH]1)Nc1cccc(C(F)(F)F)c1`, the growth was 6.1% (active).
Regarding `COc1ccc(C(=O)Nc2ncc(Cc3ccc(F)cc3)s2)cc1`, the growth was 33.6% (inactive).
Consider `COc1cc(-c2nc3cc(Cl)c(Cl)cc3[nH]2)ccc1OCC(=O)N=Nc1c(O)[nH]c2ccc([N+](=O)[O-])cc12`, for which the growth was 66.6% (inactive).
In the case of `CCOC(=O)c1cc2c(=O)oc3ccccc3c2oc1=O` it was 107% (inactive); in that of `c1cc2[nH]ncc2cc1-c1nc2ccc3[nH]ncc3c2c2c1CCCC2`, 4.77% (active); in that of `Cc1cccc2c1NC(=O)C2(c1ccc(O)cc1)c1ccc(O)cc1`, -18.8% (active).
The value for `CCOC(=O)C(=Cc1cccc(Cl)c1)C(=O)OCC` was -5.34% (active).
